From PubChem BioAssay

The compounds below were run on Human papillomavirus type 1a protein E7 (residues 44-93) (assay: HPV1a E7 fragment binders on microarrays, primary screen, biochemical, small-molecule microarray, residues 44-93, 635 nm fluorescence (AID 1108;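 note: E7 fragment applied at 1 µg/mL in TBST for 1 h at 4 C; score combines spot fluorescence with its signal to noise ratio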)). Settings: small-molecule microarray binding, fluorescence 635 nm; higher = more signal.

Compound | composite z-score
CC(C)c1ccc(NN2C(C(O)c3ccc(N(C)C)cc3)C=CC3C(=O)N(c4ccccc4)C(=O)C32)cc1 (stereo unspecified) | 1.42
CC(C)NC(=O)[C@@H]1c2ccccc2C(=O)N(Cc2ccccc2)[C@H]1c1ccc(CO)cc1 | -1.8
CCOC(=O)C[C@H]1[C@H](OC(=O)c2ccccc2-c2ccccc2)[C@@H](NC(=O)Cc2ccc(OC)cc2)c2cc(OCCCO)ccc2N1C(=O)c1ccccc1 | 0.0712
Cc1ccc(S[C@]2(C(=O)O)CC(=O)N(C3Cc4ccccc4C3)[C@@H]2c2ccc(CO)cc2I)cc1 | -0.104
CC(C)(C)OC(=O)CC[C@@]1(C(=O)NCCN2CCOCC2)N=C(c2ccc(OCCCO)cc2)O[C@@H]1c1ccccc1 | 0.925
CCCN1C(=O)[C@@]2(CCC(=O)OC(C)(C)C)N=C(c3ccc(OCCCO)cc3)O[C@H]2c2ccccc21 | 1.11
COCCOC(=O)N1C(=O)[C@@]2(c3cc(C#CCC(C(=O)OC)C(=O)OC)ccc31)[C@H](c1ccc(O)cc1)N1[C@H](c3ccccc3)[C@H](c3ccccc3)OC(=O)[C@H]1[C@@H]2C(N)=O | 0.698
N#Cc1ccc(NN2C(C(O)c3ccc([N+](=O)[O-])cc3)C=CC3C(=O)N(c4ccccc4)C(=O)C32)cc1 (stereo unspecified) | 0.61
COCC(=C=CC[C@H](O)c1ccc(OCCO)cc1)C[C@H](O)c1cc(Cl)cc(Cl)c1O | 1.35
CCOC(=O)C1=CC[C@@H](c2ccccc2)N(S(=O)(=O)c2ccc(C)cc2)[C@H]1C(=O)OCC | 0.841
CCCCCN1CC=CC23O[C@@H]4C=CCOC(=O)[C@@H]4[C@H]2C(=O)N(CCCO)[C@@H]3C1=O (stereo partly specified) | 1.35
C[C@]1(C(=O)NCc2ccccc2)c2ccccc2C(=O)N(Cc2cc(F)cc(C(F)(F)F)c2)[C@H]1c1ccc(CO)cc1 | 0.376
COc1ccc(C(O)C2C=CC3C(=O)NC(=O)C3N2Nc2ccccn2)cc1OCc1ccccc1 (stereo unspecified) | -0.156
C=C(CCCC)C(=O)CC[C@H](OC(=O)c1cccnc1)c1cccc(OCCO)c1 | 0.343
O=C1OCCC/C=C\[C@H]2OC34C=CCN(Cn5nnc6ccccc65)C(=O)[C@H]3N(CCCCCO)C(=O)[C@@H]4C12 (stereo partly specified) | -0.921
CC(C)CNC(=O)[C@@H]1c2ccccc2C(=O)N(Cc2cc(C(F)(F)F)cc(C(F)(F)F)c2)[C@H]1c1ccc(CO)cc1 | -0.337
CC(C)(C)N1CC=CC23O[C@@H]4C=CCOC(=O)[C@@H]4[C@H]2C(=O)N(CCCCCO)[C@@H]3C1=O (stereo partly specified) | -1.2
CCOC(=O)C[C@H]1[C@H](OC(=O)c2ccc(-c3ccccc3)cc2)[C@@H](NC(=O)Cc2ccc(OC)cc2)c2cc(OCCCO)ccc2N1C(=O)c1ccc2ccccc2n1 | 1.13

Compound | composite z-score
COCCOC(=O)N1C(=O)[C@@]2(c3cc(C#CCNC(N)=O)ccc31)[C@H](c1ccc(O)cc1)N1[C@H](c3ccccc3)[C@H](c3ccccc3)OC(=O)[C@H]1[C@@H]2C(=O)Nc1nc2ccccc2s1 | 0.793
COc1ccc(C#Cc2ccc3c(c2)[C@]2(C(=O)N3)[C@H](C(=O)NC[C@H](O)c3ccccc3)[C@H]3C(=O)O[C@H](c4ccccc4)[C@H](c4ccccc4)N3[C@@H]2c2ccc(OCCO)cc2)cc1 | 1.43
O=C1OCCC=C[C@H]2OC34C=CCN(Cc5ccccc5)C(=O)[C@H]3N(CCCO)C(=O)[C@@H]4C12 (stereo partly specified) | -0.786
COC(=O)[C@@]1(Cc2ccccc2)N=C(c2ccc(OCCCO)cc2)O[C@H]1c1ccccc1N=[N+]=[N-] | 1.33
COc1ccc(NN2C(C(O)c3ccc(OC)c(OCc4ccccc4)c3)C=CC3C(=O)N(C4CCCCC4)C(=O)C32)cc1 (stereo unspecified) | 1.4
C=CCC(OC(C)=O)[C@@H]1[C@@H](N(Cc2cccc3ccccc23)C(=O)c2cccc3ccccc23)c2cc(OCCCO)ccc2N1C(=O)c1ccc2ccccc2n1 (stereo partly specified) | -0.316
CC(C)CNC(=O)[C@@]1(c2ccc([N+](=O)[O-])cc2)CC(=O)N(CC23CC4CC(CC(C4)C2)C3)[C@@H]1c1ccc(CO)cc1I | 1.39
Cc1ccc(S[C@]2(C(=O)NCC(C)C)CC(=O)N(Cc3ccccc3Cl)[C@@H]2c2ccc(CO)cc2)cc1 | -0.411
[N-]=[N+]=NCc1ccccc1C[C@]1(C(=O)O)N=C(c2ccc(OCCCO)cc2)O[C@H]1c1ccccc1 | 0.903
Cc1ccccc1C(O)C1C=CC2C(=O)N(C)C(=O)C2N1Nc1ccccc1 (stereo unspecified) | 0.633
O=C1O[C@H](c2ccccc2)[C@H](c2ccccc2)N2[C@H]1[C@@H](C(=O)N1CCN(c3ncccn3)CC1)[C@]1(C(=O)Nc3ccccc31)[C@H]2c1ccc(OCCO)cc1 | 1.42
CCCCCN1CC=CC23O[C@@H]4/C=C\CCC(C)OC(=O)C4[C@H]2C(=O)N(CCCCCO)[C@@H]3C1=O (stereo partly specified) | -1.38
CC(C)Cc1ccc(CN2CC[C@@H](NS(=O)(=O)c3ccccc3)C2)cc1 | 0.429
C=CCC(OC(C)=O)[C@@H]1[C@@H](N(Cc2cccc3ccccc23)C(=O)c2ccc(C)cc2)c2cc(OCCCO)ccc2N1C(=O)Cc1ccc(OC)cc1 (stereo partly specified) | 0.332
CN1C(=O)C2C=CC(C(O)c3ccccn3)N(Nc3ccccc3)C2C1=O (stereo unspecified) | 0.409
COc1cccc(C(=O)O[C@H]2CC[C@]3(C)C4=C(CCC3C2(C)C)[C@]2(C)CC[C@H]([C@H](C)CCCC(C)C)[C@@]2(C)CC4)c1 (stereo partly specified) | -0.212
COc1ccc(C(=O)Nc2cccc(CN3C(=O)[C@@]4(O[C@@H](CCn5cc(CCO)nn5)[C@H]([Si](C)(C)c5ccc(OC)cc5)[C@H]4C)c4ccccc43)c2)cc1 | 1.37
O=C1N(CCS(=O)(=O)c2ccccc2)Cc2ccccc2C[C@]12N=C(c1ccc(OCCCO)cc1)O[C@@H]2c1ccccc1 | -0.183
